# About 1,000 (1.4%) of roughly 69,000 compounds showed an effect of 50% or more. Many of the other results were omitted from the sample, so strong results are more common in it than they were.
# Test system: Leishmania donovani
# Test: Leishmania intramacrophage assay
# Assay type: functional, organism-based
# Parameters: scale not given: in the data most compounds retested in dose-response had high values
smiles,measurement,setting,value
CCc1cc(NCCc2cnccn2)n2nc(C)c(C)c2n1,Percent Effect,"30.3 µM, […]",3.819%
CNC(=O)[C@H]1CCS(=O)(=O)[C@@H]2CN(Cc3ccc(OC)cc3)C[C@H]12,Percent Effect,"30 µM, 30.03 µM",7.266%
Cc1cccc(C(=O)N2CCCCC2c2nc3cc(F)ccc3[nH]2)n1 (centres undefined),Percent Effect,"30.3 µM, […]",32.48%
Cc1noc([C@@H]2CC[C@@H]3[C@@H](CCN3c3nnc(C)s3)O2)n1.O=C(O)C(F)(F)F,Percent Effect,"30.3 µM, […]",50.59%
Cc1noc([C@H]2C[C@@H]3CCN(c4nnc(C)s4)C[C@H]3O2)n1.O=C(O)C(F)(F)F,Percent Effect,"30.3 µM, […]",7.673%
Cc1noc([C@@H]2C[C@@H]3CCN(c4nnc(C)s4)C[C@H]3O2)n1.O=C(O)C(F)(F)F,Percent Effect,"30.3 µM, […]",45.73%
O=C(NCCc1nnc2n1CCC2)NCC1(c2ccccc2F)CC1,Percent Effect,"30.3 µM, […]",6.319%
CC(C)NC(=O)C[C@@H]1CCNC[C@@H]1Cc1cc(-c2ccccc2)on1,Percent Effect,"30.3 µM, […]",-4.938%
O=C(NCC1CC2(CO1)CN(c1ncccn1)C2)C1CCC1 (centres undefined),Percent Effect,"30.3 µM, […]",1.586%
CCOC(=O)N1CCC(NC(=O)Nc2cccnc2OCC)CC1,Percent Effect,30 µM,21.62%
COCCNC(=O)c1cc(-c2ccc3c(c2)CCO3)n[nH]1,Percent Effect,"30.3 µM, […]",-2.658%
O=C(Nc1ccccc1)C1CN(CC2CCOCC2)CC12CCOCC2.O=C(O)C(F)(F)F (centres undefined),Percent Effect,"30.3 µM, […]",6.071%
O=C(Nc1ccccc1)C1CN(CC2CC2)CC12CCOCC2.O=C(O)C(F)(F)F (centres undefined),Percent Effect,"30 µM, 30.03 µM",52.69%
O=C(Nc1ccccc1)C1CN(Cc2ccco2)CC12CCOCC2.O=C(O)C(F)(F)F (centres undefined),Percent Effect,"30.3 µM, […]",14.17%
Cc1nccn1C1CCCN(C(=O)CCNc2ncccn2)C1 (centres undefined),Percent Effect,30 µM,-4.975%
COc1ncccc1CN1CCc2[nH]nc(C(=O)N(C)C)c2C1,Percent Effect,"30.3 µM, […]",13.46%
FC(F)(F)c1nc(NC2CCCC2)c2ccccc2n1,Percent Effect,"30 µM, 30.03 µM",52.6%
FC(F)(F)c1nc(NC2CCc3ncnn3C2)c2ccccc2n1 (centres undefined),Percent Effect,"30.3 µM, […]",-21.34%
FC(F)(F)c1nc(NC2CCCCC2)c2ccccc2n1,Percent Effect,"30.3 µM, […]",22.7%
COc1ccc(NC(=O)CCc2c(C)nc3cc(O)nn3c2C)cn1,Percent Effect,"30 µM, 30.03 µM",19.21%
CCC(CC)C(=O)N1CCN(Cc2nc3ccccc3c(=O)[nH]2)CC1,Percent Effect,"30.3 µM, […]",0.3817%
Cc1cc(CN(C)C2CCN(c3cccc(-c4cscn4)c3)CC2)on1,Percent Effect,"30.3 µM, […]",19.61%
CN(C)CCCN(C)C1CCN(c2cccc(-c3cscn3)c2)CC1,Percent Effect,"30.3 µM, […]",61.93%
c1cc(-c2cscn2)cc(N2CCC(NCCc3cccs3)CC2)c1,Percent Effect,"30.3 µM, […]",68.46%
O=C1CCCN1c1cccc(N2CCC(NCCc3cscn3)CC2)c1,Percent Effect,"30.3 µM, […]",16.35%
CC(C)CC(C)NC1CCN(c2cccc(-c3cscn3)c2)CC1 (centres undefined),Percent Effect,"30.3 µM, […]",17.78%
CN(Cc1ccon1)C1CCN(c2cccc(-c3cscn3)c2)CC1,Percent Effect,"30.3 µM, […]",-3.333%
c1ccc(-c2cccc(N3CCC(NCCc4cscn4)CC3)c2)cc1,Percent Effect,"30.3 µM, […]",97.96%
CN(Cc1nccs1)C1CCN(c2cccc(-c3cscn3)c2)CC1,Percent Effect,"30.3 µM, […]",8.314%
CN(Cc1cnn(C)c1)C1CCN(c2cccc(-c3cscn3)c2)CC1,Percent Effect,"30.3 µM, […]",12%
CC1CN(C(=O)c2cccc(OCc3cscn3)c2)CCO1 (centres undefined),Percent Effect,30 µM,15.03%
CNC(=O)CN([C@H]1C[C@H]2CCOC[C@H]2C1)S(=O)(=O)c1ccccc1,Percent Effect,"30.3 µM, […]",-15.54%
O=c1oc(-c2cccs2)nn1CC1(O)CCCCC1,Percent Effect,"30.3 µM, […]",-0.7487%
COc1cccc2c1OCC(NCCCOc1cccnc1)C2 (centres undefined),Percent Effect,"30.3 µM, […]",0.7744%
O=C(O)C(F)(F)F.c1ncn(Cc2cn3c(n2)CN(CC2CCCC2)CC3)n1,Percent Effect,"30.3 µM, […]",-12.84%
CC(NCC1(N(C)C)CCOCC1)c1ccc(SC(F)F)cc1 (centres undefined),Percent Effect,"30.3 µM, […]",43.5%
CCc1ccc(C(=O)N2CC(C(=O)NC(C)C)C3(CCOCC3)C2)cc1 (centres undefined),Percent Effect,"30.3 µM, […]",20.17%
CN(C)C(=O)c1cnc2n1CCN(Cc1ccsc1)C2.O=C(O)C(F)(F)F,Percent Effect,"30.3 µM, […]",24.8%
Cc1ccc(C(=O)NC(C)Cn2cccn2)c(=O)[nH]1 (centres undefined),Percent Effect,"30.3 µM, […]",61.08%
Cc1ccc(C(=O)OC(C)Cn2cccn2)c(=O)[nH]1 (centres undefined),Percent Effect,"30.3 µM, […]",9.557%
Cc1ccc(C(=O)NCC(C)Cn2cccn2)c(=O)[nH]1 (centres undefined),Percent Effect,"30.3 µM, […]",5.92%
CCC(O)CN1CCN(C(=O)c2ccn(C)c(=O)c2)CC1 (centres undefined),Percent Effect,30 µM,25.79%
CSCCC(Nc1nc(C)cc(C)n1)C(=O)NC(C)(C)CO (centres undefined),Percent Effect,"30.3 µM, […]",-4.466%
COC1CCCN(C(=O)Nc2nc(C)n(C)n2)C1 (centres undefined),Percent Effect,"30 µM, 30.03 µM",27.05%
O=C(NCCCN1CCc2ccccc2C1)c1cccnc1O,Percent Effect,"30 µM, 30.03 µM",26.46%
O=C(c1ccoc1)N(Cc1ccncc1)C1CC1,Percent Effect,"30.3 µM, […]",53.31%
O=C(c1ccoc1)N(Cc1ccccn1)C1CC1,Percent Effect,"30.3 µM, […]",-9.366%
O=C(c1ccoc1)N(Cc1cccnc1)C1CC1,Percent Effect,"30.3 µM, […]",22.13%
CSc1ccc(-c2nc(CN3CCC(CN)C3)c(C)o2)cc1 (centres undefined),Percent Effect,"30.3 µM, […]",98.64%
CSc1ccc(-c2nc(CN3CCC(NC(C)=O)CC3)c(C)o2)cc1,Percent Effect,"30.3 µM, […]",13.21%
CNC(=O)C1CCN(Cc2nc(-c3ccc(SC)cc3)oc2C)C1 (centres undefined),Percent Effect,"30.3 µM, […]",7.886%
CSc1ccc(-c2nc(CN3CCNCC3C)c(C)o2)cc1 (centres undefined),Percent Effect,"30.3 µM, […]",81.77%
CSc1ccc(-c2nc(CN3C[C@@H](C)NC[C@@H]3C)c(C)o2)cc1,Percent Effect,"30.3 µM, […]",42.57%
CSc1ccc(-c2nc(CN3CCC(C(N)=O)CC3)c(C)o2)cc1,Percent Effect,"30.3 µM, […]",-4.149%
CNS(=O)(=O)c1cc(C(=O)NC2COc3ccccc3C2)ccc1OC (centres undefined),Percent Effect,"30.3 µM, […]",-9.324%
CN(C)C(=O)c1cccc(CCNc2ccccc2S(C)(=O)=O)c1,Percent Effect,"30.3 µM, […]",7.886%
CCN(Cc1cn(CC2CCNCC2)nn1)CC1CCCO1 (centres undefined),Percent Effect,"30.3 µM, […]",62.19%
CN(Cc1cn(CC2CCNCC2)nn1)CC1CCCCO1 (centres undefined),Percent Effect,"30.3 µM, […]",-23.25%
CN(Cc1cn(C2CCNCC2)nn1)CC1CCCO1 (centres undefined),Percent Effect,"30.3 µM, […]",7.398%
Cc1ccccc1-n1cc(-c2ccnc(N3CCCC(O)C3)n2)cn1 (centres undefined),Percent Effect,"30.3 µM, […]",16.96%
COC[C@H]1CCCN1c1nccc(-c2cnn(-c3ccccc3C)c2)n1,Percent Effect,"30.3 µM, […]",41.43%
Cc1ccccc1-n1cc(-c2ccnc(N3CCCC(CN)C3)n2)cn1 (centres undefined),Percent Effect,"30.3 µM, […]",67.45%
COc1ccccc1N1CCN(Cc2nccc(OC)c2OC)CC1=O,Percent Effect,"30.3 µM, […]",-10.47%
CN(Cc1ccc2c(c1)OCO2)C(=O)c1ccc(C2CCCO2)s1 (centres undefined),Percent Effect,"30.3 µM, […]",-16.35%

# From ChEMBL document CHEMBL3988442, “University of Dundee, Small-Polar-MMV Screening Library” (2021)
